According to PubChem BioAssay (EPA / NIEHS):
Results filed as inconclusive are left out. Active and inactive are the calls of the source. Rule for the calls, unless noted: active = hit-call score of the fitted dose curve at least 0.9, where 1 is the maximum; inactive = score below 0.9.

Assays:
[1] = molecular target: Estrogen receptor (Homo sapiens) (UniProt P03372); assay: CCTE_Deisenroth_AIME_384WELL_LUC_Shift: CCTE's 384-well Estrogen Receptor Transactivation Assay with AIME metabolic competence data shift (ERTA luciferase; difference in metabolism positive and negative), Deisenroth Lab (AID 2284041);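 note: shift is response with S9 minus without S9 so positive means metabolism raised ER signal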
Method in brief: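 Test chemicals (0.002–200 uM, 10-point) were pre-incubated 2 h with alginate microspheres containing phenobarbital/beta-naphthoflavone-induced male Sprague Dawley rat liver S9 or water, then medium was transferred to VM7Luc4E2 cells for 24 h luciferase readout; shift = S9-positive minus S9-negative normalized response.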

[2] = CCTE_Shafer_MEA_dev_active_electrodes_number: CCTE's Neural Network Formation Assay for Number of Active Electrodes, Shafer Lab (AID 2284040; active = hit-call score of the fitted dose curve at least 0.9, where 1 is the maximum;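 for AC50: potency for loss of active electrodes versus DMSO so lower counts are hits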)
Method in brief: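 Developing rat cortical networks on MEAs, exposed DIV 0–12. Value is the AUC of active-electrode counts (≥5 spikes/min) from days 5, 7, 9, 12, relative to DMSO.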

[3] = CCTE_Shafer_MEA_dev_burst_rate: CCTE's Neural Network Formation Assay for Burst Rate, Shafer Lab (AID 2284042);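 for AC50: potency for loss of burst rate below DMSO control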
Method in brief: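 Rat primary cortical cultures on PEI/laminin MEA; compound from plating, re-dosed at DIV 5, 9 media change. Single-electrode bursts/recording length, well mean of active electrodes; AUC over DIV 5–12 recordings; loss-of-signal vs DMSO.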

[4] = CCTE_Shafer_MEA_dev_bursting_electrodes_number: CCTE's Neural Network Formation Assay for Number of Bursting Electrodes, Shafer Lab (AID 2284043; active = hit-call score of the fitted dose curve at least 0.9, where 1 is the maximum)
Method in brief: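 Number of electrodes reaching ≥1 burst every 2 min was recorded at DIV 5, 7, 9 and 12 and collapsed as trapezoidal area under the curve. Cultures were rat cortical neurons on MEA plates, dosed continuously from plating with medium and treatment refreshed on DIV 5 and 9.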

[5] = CCTE_Shafer_MEA_dev_per_burst_interspike_interval: CCTE's Neural Network Formation Assay for Burst Interspike Interval, Shafer Lab (AID 2284044);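 for AC50: potency for a decrease of within-burst interspike interval below DMSO level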
Method in brief: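 Readout is the average time between spikes inside single-electrode bursts, taken as a well mean across bursting electrodes. Cortical neurons from rat developed networks on MEA plates under continuous 12-day exposure; recordings on days 5, 7, 9 and 12 were integrated by trapezoidal AUC.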

[6] = CCTE_Shafer_MEA_dev_burst_duration_mean: CCTE's Neural Network Formation Assay for Mean Burst Duration, Shafer Lab (AID 2284045);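 for AC50: curve fitted for loss meaning shorter burst duration than DMSO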
Experimental: CCTE_Shafer_MEA_dev assay is conducted using Axion Biosystems 48 well microelectrode array (MEA) plates and Maestro recording system. Each well of the MEA plate contains a grid of 16 microelectrodes embedded in the culture surface. Electrically active cells, such as neurons, can be cultured over the electrodes, and electrical activity in these cells can be recorded extracellularly. The spontaneous firing of neurons is captured from each electrode on a microsecond timescale providing both temporally and spatially precise data. […] The CCTE_Shafer_MEA_dev assay uses primary cultures of rat cortical neurons. Recordings are made on days post-plating 5, 7, 9 and 12. As these cultures mature over time, neural networks develop functional activity and form cohesive networks in which electrical activity can be highly coordinated. CCTE_Shafer_MEA_dev_burst_duration_mean is 1 of 19 assay components of the CCTE_Shafer_MEA_dev assay. It measures the average time interval from the first spike (action potential firing) to the last spike in a singe-electrode burst (temporally-clustered group of spikes) during a recording in a microelectrode array (MEA) using Axion Biosystems Maestro 768 channel amplifier with the AxIS adaptive spike detector. The mean burst duration is averaged across the actively bursting electrodes to report a well-mean value. To collapse across multiple recordings made on days post-plating 5, 7, 9 and 12, the trapezoidal area-under-the-curve of the component is calculated.Data from the assay component CCTE_Shafer_MEA_dev_burst_duration_mean was analyzed into 1 assay endpoint. This assay endpoint, CCTE_Shafer_MEA_dev_burst_duration_mean, was analyzed in the negative analysis fitting direction relative to DMSO as the negative control and baseline of activity. Using a type of functional reporter, gain or loss-of-signal activity can be used to understand electrical activity.
On the day prior to culture, each well was coated thoroughly with 150 uL of 0.05% polyethyleneimine (PEI, Sigma Cat P3143) in 50 mM HEPES (Sigma Cat H7523) at a pH of 8. […]

[7] = CCTE_Shafer_MEA_dev_interburst_interval_mean: CCTE's Neural Network Formation Assay for Mean Interburst Interval, Shafer Lab (AID 2284046);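 note: well-mean interburst interval of bursting electrodes as AUC over four recording days; curve fitted for decrease in interburst interval relative to DMSO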
Method in brief: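 Rat cortical neurons, 1.5 x 10^5 cells/well, 48-well MEA; compound from day 0 through DIV 12, media and treatment renewed DIV 5/9. Recordings DIV 5, 7, 9, 12; well-mean interburst interval → trapezoidal AUC, loss direction vs DMSO.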

[8] = CCTE_Shafer_MEA_dev_inter_network_spike_interval_mean: CCTE's Neural Network Formation Assay for Mean Inter-network Spike Interval, Shafer Lab (AID 2284047);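 for AC50: potency for a decrease in mean inter-network spike interval below DMSO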
Method in brief: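 Primary rat cortical neurons on PEI-coated 48-well MEAs (16 electrodes/well) were exposed from plating day 0 to DIV 12, with dosing renewed at DIV 5 and 9. Recordings at DIV 5, 7, 9, 12 were collapsed by trapezoidal AUC, loss-of-signal fit vs DMSO.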

[9] = CCTE_Shafer_MEA_dev_network_spike_number: CCTE's Neural Network Formation Assay for Number of Network Spikes, Shafer Lab (AID 2284048);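 for AC50: fit as a loss of signal meaning fewer network spikes than DMSO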
Method in brief: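 Number of network spikes (coordinated firing across electrodes) recorded on days 5, 7, 9 and 12 and summarised as area under the curve. Rat cortical cultures on MEA, continuous compound exposure with full medium/treatment exchange at DIV 5 and 9.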

[10] = CCTE_Shafer_MEA_dev_network_spike_peak: CCTE's Neural Network Formation Assay for Mean Number of Electrodes in Network Spike, Shafer Lab (AID 2284049);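 for AC50: fitted for loss of signal meaning fewer electrodes in network spikes than DMSO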
Experimental: CCTE_Shafer_MEA_dev assay is conducted using Axion Biosystems 48 well microelectrode array (MEA) plates and Maestro recording system. Each well of the MEA plate contains a grid of 16 microelectrodes embedded in the culture surface. Electrically active cells, such as neurons, can be cultured over the electrodes, and electrical activity in these cells can be recorded extracellularly. The spontaneous firing of neurons is captured from each electrode on a microsecond timescale providing both temporally and spatially precise data. […] The CCTE_Shafer_MEA_dev assay uses primary cultures of rat cortical neurons. Recordings are made on days post-plating 5, 7, 9 and 12. As these cultures mature over time, neural networks develop functional activity and form cohesive networks in which electrical activity can be highly coordinated. CCTE_Shafer_MEA_dev_network_spike_peak is 1 of 19 assay components of the CCTE_Shafer_MEA_dev assay. It measures the average number of electrodes participating at the peak of a network spike (the peak of a temporally-clustered group of action potential firing across multiple electrodes) during a recording in a microelectrode array (MEA) using Axion Biosystems Maestro 768 channel amplifier with the AxIS adaptive spike detector. To collapse across multiple recordings made on days post-plating 5, 7, 9 and 12, the trapezoidal area-under-the-curve of the component is calculated.Data from the assay component CCTE_Shafer_MEA_dev_network_spike_peak was analyzed into 1 assay endpoint. This assay endpoint, CCTE_Shafer_MEA_dev_network_spike_peak, was analyzed in the negative analysis fitting direction relative to DMSO as the negative control and baseline of activity. Using a type of functional reporter, gain or loss-of-signal activity can be used to understand electrical activity.
On the day prior to culture, each well was coated thoroughly with 150 uL of 0.05% polyethyleneimine (PEI, Sigma Cat P3143) in 50 mM HEPES (Sigma Cat H7523) at a pH of 8. The plate was incubated at 37C for one hour. PEI was rinsed out with 500 uL of sterile water three times. […]

Sequence of Estrogen receptor (Homo sapiens) (P03372 whole entry, looked up): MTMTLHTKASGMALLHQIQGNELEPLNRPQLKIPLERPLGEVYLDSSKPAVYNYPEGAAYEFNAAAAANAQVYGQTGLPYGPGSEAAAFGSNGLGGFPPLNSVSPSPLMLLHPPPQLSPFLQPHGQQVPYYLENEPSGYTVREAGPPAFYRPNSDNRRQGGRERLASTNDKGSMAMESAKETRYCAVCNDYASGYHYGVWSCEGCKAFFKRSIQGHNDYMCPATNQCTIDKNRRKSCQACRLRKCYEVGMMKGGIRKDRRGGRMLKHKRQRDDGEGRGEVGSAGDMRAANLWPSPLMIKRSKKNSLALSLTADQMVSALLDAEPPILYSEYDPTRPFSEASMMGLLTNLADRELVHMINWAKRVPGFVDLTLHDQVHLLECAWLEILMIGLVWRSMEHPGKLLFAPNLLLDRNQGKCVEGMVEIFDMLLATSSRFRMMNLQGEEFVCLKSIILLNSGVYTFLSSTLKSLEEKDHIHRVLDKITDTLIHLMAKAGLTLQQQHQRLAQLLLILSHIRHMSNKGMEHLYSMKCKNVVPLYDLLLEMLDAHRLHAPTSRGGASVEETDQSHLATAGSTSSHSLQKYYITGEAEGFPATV

Structure (SMILES): NCCCN1CCOCC1
- outcome [1]: inactive

Structure (SMILES): CCCCCCCCCC=O
- outcome [1]: inactive

Structure (SMILES): CN(C)CCCN
- outcome [1]: inactive

Structure (SMILES): CCCCCCCCCCCCCC(=O)O
- outcome [1]: inactive

Structure (SMILES): N#Cc1ccc(CC(=NNC(=O)Nc2ccc(OC(F)(F)F)cc2)c2cccc(C(F)(F)F)c2)cc1
- AC50 [2]: 692 nM (active)
- AC50 [3]: 240 nM (active)
- AC50 [4]: 297 nM (active)
- AC50 [5]: 301 nM (active)
- AC50 [6]: 358 nM (active)
- AC50 [7]: 63.2 nM (active)
- AC50 [8]: 634 nM (active)
- AC50 [9]: 763 nM (active)
- AC50 [10]: 1120 nM (active)

Structure (SMILES): OCCOCCOCCOCCO
- outcome [1]: inactive

Structure (SMILES): CN(C)C(=N)N=C(N)N
- outcome [2]: inactive
- outcome [3]: inactive
- outcome [4]: inactive
- outcome [5]: inactive
- outcome [6]: inactive
- outcome [7]: inactive
- outcome [8]: inactive
- outcome [9]: inactive
- outcome [10]: inactive

Structure (SMILES): CC(=O)OCCOC(C)=O
- outcome [1]: inactive

Structure (SMILES): c1ccc2c(c1)c1cccc3ccc4cccc2c4c31
- AC50 [2]: 3190 nM (active)
- outcome [3]: inactive
- AC50 [4]: 3330 nM (active)
- outcome [5]: inactive
- outcome [6]: inactive
- outcome [7]: inactive
- AC50 [8]: 18600 nM (active)
- outcome [9]: inactive
- outcome [10]: inactive
